Screening results deposited in PubChem BioAssay by several laboratories.
Mtb UGM inh = M. tuberculosis UGM enzyme inhibitors, primary screen, biochemical, fluorescence polarization, single point; purified UGM, fluorescence polarization probe displacement; inhibition, % at 10 µM; hit rate 0.06% among 320,000; AID 504406, 2011; in the data active means inhibition above about 10%, passing the limit was not always enough
Rv3671c inh = Rv3671c serine protease inhibitors, primary screen, biochemical, fluorescence polarization, M. tuberculosis H37Rv | hit rate 0.048% among 320,000 | P9WHR9 | inhibition, % at 5.96 µM; in the data active means inhibition above about 38%;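 further: extracellular domain of Rv3671c used as enzyme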
Target sequence (P9WHR9 whole entry, looked up, the tested form may be a part): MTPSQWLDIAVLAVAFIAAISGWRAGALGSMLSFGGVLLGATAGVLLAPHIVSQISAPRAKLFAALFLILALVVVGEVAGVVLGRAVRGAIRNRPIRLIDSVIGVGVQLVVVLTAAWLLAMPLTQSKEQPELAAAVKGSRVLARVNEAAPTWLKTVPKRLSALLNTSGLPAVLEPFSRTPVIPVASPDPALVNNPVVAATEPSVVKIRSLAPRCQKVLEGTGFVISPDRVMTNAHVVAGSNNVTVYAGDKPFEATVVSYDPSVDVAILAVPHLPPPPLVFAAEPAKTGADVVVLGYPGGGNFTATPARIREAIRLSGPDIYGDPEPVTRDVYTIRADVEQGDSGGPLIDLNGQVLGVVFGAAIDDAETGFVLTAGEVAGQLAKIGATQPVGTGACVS
RecA splice inh = Mtb RecA intein splicing inhibitors, primary screen, biochemical, fluorescence, HTS. hit rate 0.75% among 290,000. inhibition, % (concentration not given with the values). AID 2221, 2009. cell-free RecA intein splicing; in the data active means inhibition above about 30%
TcdB GH inh = TcdB glycohydrolase inhibitors, primary screen, biochemical, single point, plate reader | AID 652162, 2013 | TcdB glycohydrolase enzymatic assay | hit rate 0.24% among 350,000 | inhibition, % at 9.99 µM | Toxin B (Clostridioides difficile), P18177; in the data active means inhibition above about 10%
FadD28 FP inh = inhibitors of FadD28 bisubstrate probe binding, primary screen, biochemical, fluorescence polarization, single point. Mycobacterium tuberculosis FadD28 fatty-acid-AMP ligase. inhibition, % at 12.5 µM. hit rate 0.22% among 360,000. AID 588549, 2011; in the data active means inhibition above about 8.5%, passing the limit was not always enough
Mtb BioA inh = M. tuberculosis BioA enzyme inhibitors, primary screen, biochemical, plate reader, single point, HTS. purified M. tuberculosis BioA enzyme. inhibition, % at 9.99 µM. hit rate 0.096% among 360,000. 7,8-diaminopelargonic acid synthase BioA (Mycobacterium tuberculosis); in the data active means inhibition above about 40%
Of the large screens only hits and unclear results are named; the others gave an inactive call. In the library only some 0.97% were active in any assay of this set; here they are far more common.

Oc1c(Br)cc(Br)c(/C=N/n2c(-c3ccccc3)n[nH]c2=S)c1Br	FadD28 FP inh 25
Cn1nnnc1Sc1ncnc2scc(-c3ccc(F)cc3)c12	RecA splice inh 32 (no result: TcdB GH inh)
O=C(Nc1cccc(F)c1)N1CC(=O)N2[C@H](C1)[C@H](c1ccc(-c3ccccc3)cc1)[C@@H]2CO	none (no result: Mtb UGM inh, Rv3671c inh, RecA splice inh, FadD28 FP inh, Mtb BioA inh)
CC1=NN(c2nc(C)cc(C)n2)C(=O)C1CCC(C)C (stereo unspecified)	none (no result: TcdB GH inh, Mtb BioA inh)
CCC(=O)N1CC[C@H]2[C@@H]1c1cc(-c3ccc(OC)cc3)ccc1N(C)[C@H]2CO	none (no result: Mtb UGM inh, Rv3671c inh, RecA splice inh, FadD28 FP inh, Mtb BioA inh)
O=C(C[C@H]1CC[C@H]2[C@@H](COC[C@H](O)CN2Cc2cccc(F)c2)O1)NCc1cccc(F)c1	none (no result: Mtb UGM inh, Rv3671c inh, RecA splice inh, FadD28 FP inh)
CCc1noc(C)c1C(=O)NNC(=O)COc1ccc(C)cc1	FadD28 FP inh 20 (no result: RecA splice inh, Mtb BioA inh)
COC(=O)c1ccc(C)cc1	none (no result: Mtb UGM inh, RecA splice inh)
CCC1=NN2C(=N)/C(=C\c3ccc(SCc4ccco4)o3)C(=O)N=C2S1	FadD28 FP inh 11 (no result: RecA splice inh, TcdB GH inh)
C/C(CCc1ccccc1)=N\NC(=O)C1C2CCCCC21 (stereo unspecified)	TcdB GH inh 11 (no result: Mtb BioA inh)
CSc1ccc(NC(=O)Nc2ccc(C(=O)NCC(=O)O)cc2)cc1	FadD28 FP inh 11 (no result: Rv3671c inh, Mtb BioA inh)
O=C(Nc1cccc(-c2nc3ccccc3[nH]2)c1)c1cccc(NC(=O)c2ccco2)c1	FadD28 FP inh 17 (no result: TcdB GH inh)
Nc1ccc2nc(-c3ccccc3)[nH]c2c1	none (no result: TcdB GH inh)
O=C(O)CCCN1C(=O)/C(=C/c2ccc(-c3nc4ccccc4s3)o2)SC1=S	FadD28 FP inh 8.6 (no result: TcdB GH inh)
O=C1C(Cl)=C(NCC2CCCO2)C(=O)N1C1CCCCC1 (stereo unspecified)	none (no result: RecA splice inh, TcdB GH inh)
CC(C)OC(=O)C(=O)NNc1ccccc1	TcdB GH inh 15
CCCCOc1ccc(-c2nnn(CC(=O)c3c[nH]c4ccccc34)n2)cc1	none (no result: TcdB GH inh)
COCC(=O)N1CC[C@H]2[C@@H]1c1cc(-c3ccccc3)ccc1N(C)[C@H]2CO	none (no result: Mtb UGM inh, Rv3671c inh, RecA splice inh, FadD28 FP inh, Mtb BioA inh)
Cc1ccc(-c2ccc([C@H]3[C@@H](CO)N4C(=O)CN(C(=O)c5ccncc5)C[C@@H]34)cc2)cc1	none (no result: Mtb UGM inh, Rv3671c inh, RecA splice inh, FadD28 FP inh, Mtb BioA inh)
COc1cc(OC)c(OC)cc1/C=C1\Oc2cc(OCC(=O)N3Cc4ccccc4C[C@H]3C(=O)O)ccc2C1=O	FadD28 FP inh 12 (no result: TcdB GH inh)
COc1ccc(NC(=O)CSc2nc(O)cc(=O)n2-c2ccccc2)cc1	none (no result: Rv3671c inh)
CCN(CC)c1nc(N)c2c(N)nc3c(c2c1C#N)CC(c1ccccc1)O3 (stereo unspecified)	none (no result: TcdB GH inh)
CO[C@H]1CN(C)C(=O)c2ccc(NC(=O)C3CC3)cc2OC[C@H](C)N(C(=O)c2ccccn2)C[C@H]1C	none (no result: Mtb UGM inh, Rv3671c inh, RecA splice inh, FadD28 FP inh)
O=C(CN1C(=O)/C(=C/c2ccco2)SC1=S)Nc1ccc(C(=O)O)c(O)c1	FadD28 FP inh 23.1
CO[C@H]1CN(C)C(=O)c2ccc(NC(C)=O)cc2OC[C@H](C)N(C(=O)c2cccnc2)C[C@@H]1C	none (no result: Mtb UGM inh, Rv3671c inh, RecA splice inh, FadD28 FP inh, Mtb BioA inh)
Cc1cc(N/N=C/c2ccncc2)nc2ccccc12	TcdB GH inh 12 (no result: Mtb UGM inh, Rv3671c inh, Mtb BioA inh)
Cc1ccc(NC(=O)CN2C(=O)S/C(=C\c3ccc(-c4cccc(C(=O)O)c4C)o3)C2=O)cc1C	FadD28 FP inh 11.5 (no result: Mtb UGM inh, Rv3671c inh, RecA splice inh, Mtb BioA inh)
CN1C(=O)CSc2ccc(NC(=O)N3CCc4ccccc43)cc21	TcdB GH inh 16
CSc1ccc(/C=N/NC(=O)CN2CCN(Cc3ccc(Cl)cc3)CC2)cc1	none (no result: Mtb BioA inh)
CCOC(=O)/C(C#N)=C\c1cccnc1	none (no result: Mtb BioA inh)
N#Cc1c(SCC(=O)Nc2nc3ccc(Br)cc3s2)sc2c(O)cc(=O)[nH]c12	none (no result: RecA splice inh)
O=C(Cc1ccccn1)NCC[C@@H]1CC[C@@H](NS(=O)(=O)c2ccc(Cl)cc2)[C@H](CO)O1	none (no result: Mtb UGM inh, Rv3671c inh, RecA splice inh, FadD28 FP inh)
CSc1ccc(/C=N/N2CCN(Cc3ccc(Cl)cc3)CC2)cc1	TcdB GH inh 11
